Reference: article PMC7862700, “An all-to-all approach to the identification of sequence-specific readers for epigenetic DNA modifications on cytosine”

How the values were obtained:
Assay in all cases: DAPPL (digital affinity profiling via proximity ligation, sequencing); 10 mM Tris-HCl pH 7.5, 50 mM NaCl, 1 mM DTT, 4% glycerol, room temperature, 30 min; GST-TFs on glutathione beads, 16-mer random dsDNA library, 0.1% formaldehyde crosslink after washing; high values mean tight binding
Settings in all cases: protein: recombinant; tags: N-terminal GST; dsDNA, one strand shown
[1] = molecular target: T1, FLI1 (Homo sapiens, UniProt Q01543 1-452)
T1 sequence: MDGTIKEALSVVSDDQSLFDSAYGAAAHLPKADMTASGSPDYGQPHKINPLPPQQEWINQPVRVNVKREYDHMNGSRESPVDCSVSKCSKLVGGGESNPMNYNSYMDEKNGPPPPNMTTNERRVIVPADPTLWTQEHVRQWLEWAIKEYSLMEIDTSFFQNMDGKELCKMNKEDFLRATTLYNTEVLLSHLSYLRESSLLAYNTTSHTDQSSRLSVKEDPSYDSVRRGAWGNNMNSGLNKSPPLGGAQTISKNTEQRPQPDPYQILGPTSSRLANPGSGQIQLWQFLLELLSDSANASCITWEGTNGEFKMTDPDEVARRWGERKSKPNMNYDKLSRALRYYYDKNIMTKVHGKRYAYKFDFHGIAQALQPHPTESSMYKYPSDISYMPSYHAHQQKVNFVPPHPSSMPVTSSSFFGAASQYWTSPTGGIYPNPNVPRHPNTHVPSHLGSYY
Summary of the method: (§1)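 Sequencing on an Illumina NextSeq500 followed washing, crosslinking with 0.1% formaldehyde, proximity ligation (BsaI/T4 ligase, 1 h, 37 °C) and PCR amplification of pools that had been incubated for 30 min at room temperature with 200 nmole of a random double-stranded 16-mer DNA library in Tris/NaCl/DTT/glycerol buffer. Each pool held DNA-barcoded human transcription factors, expressed in yeast as GST fusions and captured on glutathione beads, plus a tag-only sample. Binding signal is a hexamer's read frequency for a factor divided by its frequency in the tag-only sample.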

[2] = molecular target: T2, ELK1 (Homo sapiens, UniProt P19419 1-428)
T2 sequence: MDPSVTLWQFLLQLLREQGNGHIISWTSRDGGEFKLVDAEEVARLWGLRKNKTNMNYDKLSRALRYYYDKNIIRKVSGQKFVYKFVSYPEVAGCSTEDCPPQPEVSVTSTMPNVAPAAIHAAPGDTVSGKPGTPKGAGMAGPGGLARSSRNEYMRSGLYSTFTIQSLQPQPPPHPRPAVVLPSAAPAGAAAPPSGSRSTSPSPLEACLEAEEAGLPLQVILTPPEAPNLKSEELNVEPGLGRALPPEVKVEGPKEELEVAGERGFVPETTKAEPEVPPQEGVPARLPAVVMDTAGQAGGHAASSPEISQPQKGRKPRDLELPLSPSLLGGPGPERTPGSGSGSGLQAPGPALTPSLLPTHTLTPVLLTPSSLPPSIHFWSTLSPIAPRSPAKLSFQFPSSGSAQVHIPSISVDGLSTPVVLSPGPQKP
Summary of the method: as §1

[3] = molecular target: T3, ERG (Homo sapiens, UniProt P11308 1-479)
T3 sequence: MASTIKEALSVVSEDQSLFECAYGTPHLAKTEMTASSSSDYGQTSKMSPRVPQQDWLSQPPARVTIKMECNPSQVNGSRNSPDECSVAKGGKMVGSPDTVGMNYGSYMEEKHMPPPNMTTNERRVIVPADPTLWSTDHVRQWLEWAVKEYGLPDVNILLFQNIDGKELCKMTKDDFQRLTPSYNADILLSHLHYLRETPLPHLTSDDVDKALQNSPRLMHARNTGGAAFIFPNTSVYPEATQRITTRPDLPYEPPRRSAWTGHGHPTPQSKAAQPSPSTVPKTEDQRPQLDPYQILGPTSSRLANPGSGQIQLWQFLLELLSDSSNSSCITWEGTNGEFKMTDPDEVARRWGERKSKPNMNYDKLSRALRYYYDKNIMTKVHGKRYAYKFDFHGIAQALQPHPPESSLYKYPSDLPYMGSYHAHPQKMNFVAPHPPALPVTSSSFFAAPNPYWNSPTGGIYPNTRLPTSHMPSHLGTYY
Summary of the method: as §1

[4] = molecular target: SPIB (Homo sapiens, UniProt Q01892 1-262)
Summary of the method: as §1

[5] = molecular target: T4, SPIC (Homo sapiens, UniProt Q8N5J4 1-248)
T4 sequence: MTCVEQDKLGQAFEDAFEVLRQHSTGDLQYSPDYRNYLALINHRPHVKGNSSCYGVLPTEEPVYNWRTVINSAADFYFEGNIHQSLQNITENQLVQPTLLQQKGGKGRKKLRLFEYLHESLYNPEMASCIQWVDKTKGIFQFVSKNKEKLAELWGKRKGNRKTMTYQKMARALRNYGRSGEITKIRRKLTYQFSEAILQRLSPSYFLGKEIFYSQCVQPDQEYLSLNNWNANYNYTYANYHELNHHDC
Summary of the method: as §1

[6] = molecular target: T5, ETV7 (Homo sapiens, UniProt Q9Y603 1-341)
T5 sequence: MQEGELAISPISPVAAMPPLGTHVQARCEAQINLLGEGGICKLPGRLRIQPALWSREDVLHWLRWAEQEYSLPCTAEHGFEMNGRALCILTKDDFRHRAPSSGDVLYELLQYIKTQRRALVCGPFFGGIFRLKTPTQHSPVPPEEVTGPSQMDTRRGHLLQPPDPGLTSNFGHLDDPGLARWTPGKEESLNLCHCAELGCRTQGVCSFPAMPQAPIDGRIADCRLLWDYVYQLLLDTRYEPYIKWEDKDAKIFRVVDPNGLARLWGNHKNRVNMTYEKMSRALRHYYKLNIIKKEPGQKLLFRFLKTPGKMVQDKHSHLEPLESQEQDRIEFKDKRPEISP
Summary of the method: as §1

[7] = molecular target: T6, ETV3 (Homo sapiens, UniProt P41162-2 1-143)
T6 sequence: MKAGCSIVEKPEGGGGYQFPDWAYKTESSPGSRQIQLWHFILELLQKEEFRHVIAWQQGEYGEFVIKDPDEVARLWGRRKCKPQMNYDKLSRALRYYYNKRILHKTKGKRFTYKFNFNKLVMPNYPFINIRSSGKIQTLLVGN
Summary of the method: as §1

Chain of SPIB (Q01892 whole entry): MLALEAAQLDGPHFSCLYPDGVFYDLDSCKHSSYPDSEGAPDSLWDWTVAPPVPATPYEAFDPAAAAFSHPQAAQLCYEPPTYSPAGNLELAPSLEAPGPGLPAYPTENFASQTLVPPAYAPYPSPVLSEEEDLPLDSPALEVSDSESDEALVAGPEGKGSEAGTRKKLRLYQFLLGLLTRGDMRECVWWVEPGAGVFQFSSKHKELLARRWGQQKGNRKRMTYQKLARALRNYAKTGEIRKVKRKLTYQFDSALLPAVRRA

With CCCGCG the binding signal [1] was 1.02 fold enrichment (6-mer frequency, TF over GST control), the binding signal [2] was 1.05 fold enrichment (6-mer frequency, TF over GST control) and the binding signal [3] was 1.02 fold enrichment (6-mer frequency, TF over GST control). For the same sequence, the binding signal [4] was 1.11 fold enrichment (6-mer frequency, TF over GST control), the binding signal [5] was 1.05 fold enrichment (6-mer frequency, TF over GST control) and the binding signal [6] was 1.03 fold enrichment (6-mer frequency, TF over GST control). The binding signal [7] was 1.01 fold enrichment (6-mer frequency, TF over GST control).
